The antibiotic and cytotoxicity screens of Wong et al. (2023)
Hit rate of the full screen: of about 39,000 compounds, about 3,300 (8.5%) were called active. Many of the other results were omitted from the sample, so actives are more common in it than they were.

test system: HepG2; assay: cytotoxicity call (relative viability < 0.9); conditions: 10 µM

SMILES	cytotoxicity call
Cc1ccc(S(=O)(=O)Nc2ccc3c(c2)C(=O)N([C@H](C)CO)C[C@@H](C)[C@H](CN(C)Cc2ccccc2)OCCCC[C@H](C)O3)cc1	active
Nc1c(O)cccc1C(=O)O	inactive
C[C@@H]1CN([C@H](C)CO)C(=O)c2cc(NS(=O)(=O)c3ccc(Cl)cc3)ccc2O[C@@H]1CN(C)Cc1ccc(C(F)(F)F)cc1	active
C[C@H](CO)N1C[C@H](C)[C@@H](CN(C)Cc2ccccc2)Oc2ccc(NC(=O)Cn3cnnn3)cc2C1=O	inactive
Cc1noc(C)c1S(=O)(=O)Nc1ccc2c(c1)C(=O)N([C@H](C)CO)C[C@@H](C)[C@@H](CN(C)Cc1ccc(C(=O)O)cc1)O2	inactive
C[C@@H]1CN([C@@H](C)CO)C(=O)c2cccc(NC(=O)Nc3ccc(C(F)(F)F)cc3)c2O[C@H]1CN(C)S(=O)(=O)c1ccc(Cl)cc1	inactive
C[C@@H]1CN([C@H](C)CO)C(=O)c2cccc(NS(=O)(=O)c3cn(C)cn3)c2O[C@H]1CN(C)S(=O)(=O)c1ccccc1	inactive
COc1ccc(NC(=O)Nc2ccc3c(c2)CC(=O)N([C@H](C)CO)C[C@H](C)[C@@H](CN(C)Cc2ccc(-c4ccccc4)cc2)O3)cc1	inactive
C[C@@H]1CCCCO[C@H](CN(C)Cc2ccc(C(F)(F)F)cc2)[C@H](C)CN([C@@H](C)CO)C(=O)c2cc(NC(=O)Nc3ccc(C(F)(F)F)cc3)ccc2O1	active
C[C@@H]1CCCCO[C@H](CN(C)C(=O)Nc2cccc3ccccc23)[C@@H](C)CN([C@H](C)CO)C(=O)c2cc(NC(=O)Nc3cccc4ccccc34)ccc2O1	inactive
COc1ccc(NC(=O)N(C)C[C@H]2OCCCC[C@@H](C)Oc3ccc(NS(=O)(=O)c4ccc(C)cc4)cc3C(=O)N([C@@H](C)CO)C[C@H]2C)cc1	inactive
C[C@@H]1CCCCO[C@@H](CN(C)C(=O)Nc2ccc(C(F)(F)F)cc2)[C@H](C)CN([C@H](C)CO)C(=O)c2cc(NC(=O)Nc3ccc(F)cc3)ccc2O1	active
C[C@@H]1CN([C@H](C)CO)C(=O)Cc2cc(NC(=O)Cc3ccccc3)ccc2O[C@H]1CN(C)S(=O)(=O)c1ccc(F)cc1	inactive
C[C@@H]1CN([C@@H](C)CO)C(=O)c2cc(NC(=O)Nc3ccc(C(F)(F)F)cc3)ccc2O[C@@H](C)CCCCO[C@H]1CN(C)Cc1ccc2c(c1)OCO2	active
C[C@H](CO)N1C[C@H](C)[C@H](CN(C)Cc2ccc(C(=O)Nc3ccccc3N)cc2)Oc2c(NS(C)(=O)=O)cccc2C1=O	inactive
O=c1nc[nH]c2ccccc12	inactive
O=C(C[C@H]1CC[C@@H]2[C@H](COC[C@@H](O)CN2Cc2cc(F)ccc2F)O1)N[C@@H]1CCN(Cc2ccccc2)C1	active
COc1ccc(S(=O)(=O)Nc2ccc3c(c2)C(=O)N([C@@H](C)CO)C[C@@H](C)[C@@H](CN(C)Cc2ccc4c(c2)OCO4)OCCCC[C@@H](C)O3)cc1	inactive
COc1ccc(CNC(=O)C[C@@H]2C[C@@H]3c4cc(NC(=O)NC5CCCC5)ccc4O[C@@H]3[C@H](CO)O2)cc1	inactive
C[C@@H]1CN([C@H](C)CO)C(=O)Cc2cc(NC(=O)Nc3ccc(F)cc3)ccc2O[C@H]1CN(C)Cc1ccc(C(=O)Nc2ccccc2N)cc1	inactive
O=C(CCCCC(=O)N/N=C/[C@H](O)[C@@H](O)[C@H](O)[C@H](O)CO[C@H]1O[C@H](CO)[C@H](O)[C@H](O)[C@H]1O)NO	inactive
C[C@H](CO)N1C[C@H](C)[C@H](CN(C)Cc2ccc(C(F)(F)F)cc2)Oc2ccc(NC(=O)C3CCCCC3)cc2CC1=O	inactive
COc1ccc(NC(=O)Nc2ccc3c(c2)C(=O)N([C@@H](C)CO)C[C@H](C)[C@H](CN(C)S(=O)(=O)c2ccc(Cl)cc2)OCCCC[C@@H](C)O3)cc1	inactive

SMILES	cytotoxicity call
C[C@H](CO)N1C[C@H](C)[C@H](CN(C)Cc2cccc(C(F)(F)F)c2)Oc2ncc(-c3cc4ccccc4o3)cc2C1=O	inactive
COc1cccc(NC(=O)N2C[C@@H](O)COC[C@@H]3O[C@H](CC(=O)NCCCN4CCOCC4)CC[C@H]32)c1	inactive
COc1ccc([Si](C)(C)[C@@H]2[C@@H](CC(=O)N(CCO)Cc3ccccc3)O[C@]3(C(=O)N(Cc4ccc(N5C(=O)c6cccc7cccc5c67)cc4)c4ccccc43)[C@H]2C)cc1	active
CCCCCS(=O)(=O)CCCCCCCCCCn1c(-c2ccc(O)cc2)c(C)c2cc(O)ccc21	active
COC(=O)CC1C2(C)CC34OC5(C)OC6(C7C(=C(O)C(C)C)C(=O)OC(c8ccoc8)C7(C)C(OC(C)=O)C(OC(C)=O)C6(O5)C13C)C(OC(C)=O)C4(O)C2OC(=O)C(C)C (stereo not given)	inactive
Nc1nc2c(ncn2COCCO)c(=O)[nH]1	inactive
O=C(NCC[C@H]1CC[C@H](NS(=O)(=O)c2cccc(F)c2)[C@H](CO)O1)C1CC1	inactive
O=C1CSC(/N=C/c2ccccc2O)=NN1	active
O=C(CN1C(=O)COCC1=O)N1CCOCC1	inactive
C[C@H](CO)N1C[C@H](C)[C@@H](CN(C)S(=O)(=O)c2cn(C)cn2)Oc2ncc(C3=CCCC3)cc2C1=O	inactive
O=C(C[C@@H]1CC[C@@H]2[C@H](COC[C@@H](O)CN2C(=O)c2ccc3c(c2)OCO3)O1)NCCN1CCCCC1	inactive
O=C(CS(=O)(=O)c1cccc2nsnc12)N1CC(=O)N(CCc2ccccc2)C(=O)C1	inactive
CC[C@H](C(=O)N1CCCC[C@H]1C(=O)O[C@H](CCc1ccc(OC)c(OC)c1)c1cccc(OCC(=O)NCCNC(=O)COc2cccc([C@@H](CCc3ccc(OC)c(OC)c3)OC(=O)[C@@H]3CCCCN3C(=O)[C@@H](CC)c3cc(OC)c(OC)c(OC)c3)c2)c1)c1cc(OC)c(OC)c(OC)c1	inactive
C[C@H](CO)N1C[C@H](C)[C@@H](CN(C)C(=O)c2cnccn2)Oc2ncc(C#Cc3ccccn3)cc2C1=O	inactive
C[C@H]1CN([C@@H](C)CO)S(=O)(=O)c2ccc(C#CC3(O)CCCC3)cc2O[C@H]1CN(C)C(=O)Nc1ccccc1	inactive
C[C@]1(C(=O)NCC(F)(F)F)c2ccccc2C(=O)N(Cc2cc(C(F)(F)F)cc(C(F)(F)F)c2)[C@H]1c1ccc(CO)cc1	inactive
COc1ccc(NC(=O)N(C)C[C@@H]2OCCCC[C@H](C)Oc3ccc(NS(=O)(=O)c4ccccc4)cc3C(=O)N([C@@H](C)CO)C[C@@H]2C)cc1	inactive
C[C@H](CO)N1C[C@H](C)[C@H](CN(C)Cc2ccc(F)cc2)Oc2ncc(C#Cc3cccnc3)cc2C1=O	active
O=C(O)c1ccc[nH]1	inactive
Cc1ccc(S(=O)(=O)N(C)C[C@H]2Oc3ccc(NC(=O)NC(C)C)cc3C(=O)N([C@@H](C)CO)C[C@H]2C)cc1	inactive
C[C@@H]1CN([C@@H](C)CO)C(=O)c2cc(NS(=O)(=O)c3ccccc3)ccc2O[C@@H](C)CCCCO[C@@H]1CN(C)Cc1ccc(C(F)(F)F)cc1	inactive
O=C1C[C@@](C(=O)NCc2ccccc2)(c2ccc([N+](=O)[O-])cc2)[C@@H](c2ccc(CO)cc2)N1CC12CC3CC(CC(C3)C1)C2	inactive
